Compound activity as filed in PubChem.
Rows were chosen to be rich in hits. Some 2.5% of all compounds tested hit in one or more screens of this group.
aDG glyco up: increases alpha dystroglycan glycosylation; Pro5-aDG cells, alpha-DG glycosylation AlphaScreen (IIH6); 0% Pro5, 100% B10-LARGE cell signal; AID 624168; activation, % at 10 µM; 0.22% of 360,000 active;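 active = activation of at least 8% versus controls, or a plate z-score of at least 8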;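 note: Pro5 are CHO cells carrying HIG-tagged alpha-DG that lacks glycosylation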
NPR1 activator: GC-A (human) enzyme activation. activation, % at 10 µM. 0.14% of 370,000 active. AID 1671463. P16066. HEK293 GC-A cells, cGMP TR-FRET, EC30 ANP; 0% at EC30 ANP, 100% saturating ANP; in the data active = activation above about 40%
Target sequence (P16066 whole entry, looked up): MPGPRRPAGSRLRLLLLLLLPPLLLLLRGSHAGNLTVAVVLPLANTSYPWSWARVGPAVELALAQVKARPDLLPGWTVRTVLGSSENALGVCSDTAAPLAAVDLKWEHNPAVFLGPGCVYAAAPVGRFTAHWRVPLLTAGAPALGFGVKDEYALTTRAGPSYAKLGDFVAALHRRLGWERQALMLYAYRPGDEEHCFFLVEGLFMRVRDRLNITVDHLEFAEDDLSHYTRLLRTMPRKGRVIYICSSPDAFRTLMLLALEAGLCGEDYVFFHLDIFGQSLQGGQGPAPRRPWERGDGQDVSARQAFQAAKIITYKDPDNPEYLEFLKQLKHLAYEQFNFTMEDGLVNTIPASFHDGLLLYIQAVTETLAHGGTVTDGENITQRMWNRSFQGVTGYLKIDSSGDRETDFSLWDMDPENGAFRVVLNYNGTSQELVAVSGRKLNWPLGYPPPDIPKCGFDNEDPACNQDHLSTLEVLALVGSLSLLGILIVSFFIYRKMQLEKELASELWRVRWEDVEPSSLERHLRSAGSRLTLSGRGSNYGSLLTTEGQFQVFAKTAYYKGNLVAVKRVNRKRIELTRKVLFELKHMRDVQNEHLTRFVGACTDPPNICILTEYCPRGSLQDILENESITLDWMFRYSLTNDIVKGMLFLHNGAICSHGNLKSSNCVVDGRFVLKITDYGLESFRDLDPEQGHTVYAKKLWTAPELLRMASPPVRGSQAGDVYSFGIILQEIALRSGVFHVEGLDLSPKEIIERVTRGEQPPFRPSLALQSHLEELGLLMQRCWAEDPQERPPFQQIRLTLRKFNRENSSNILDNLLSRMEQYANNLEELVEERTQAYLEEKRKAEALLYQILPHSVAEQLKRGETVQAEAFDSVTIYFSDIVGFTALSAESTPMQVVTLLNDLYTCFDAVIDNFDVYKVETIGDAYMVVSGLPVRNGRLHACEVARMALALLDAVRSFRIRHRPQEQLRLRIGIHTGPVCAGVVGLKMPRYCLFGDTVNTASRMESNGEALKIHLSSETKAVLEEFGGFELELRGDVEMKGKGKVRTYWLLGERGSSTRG
HSF-1 act: increases HSF-1 driven luciferase reporter signal | NIH3T3-HGL HSF-1 luciferase reporter, MG132, 8 h; 100% = twice DMSO control signal | activation, % at 9 µM | 1.7% of 300,000 active;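 active = mean replicate activation of at least 50% with a set share of replicates each reaching 50%; inconclusive = only one of those two conditions met; inactive = mean below 50% and too few replicates reaching it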
NPR2 activator: GC-B (human) receptor activation; activation, % at 10 µM; HEK293-GC-B cells, CNP EC30, cGMP TR-FRET; 0% at EC30 CNP, 100% saturating CNP; 0.11% of 370,000 active; AID 1920062; P20594;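 active = activation at 10 µM reaching about 35% in either raw or pattern-adjusted values, limit read from the data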
HSF1 inh: HSF1 inhibition; 0.77% of 300,000 active; NIH3T3-HGL HSE-luciferase, MG132-induced, luminescence 8 h; hits give low values; activity change, negative = inhibition, % at 7.5 µM (by protocol); AID 2098;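 active = more than half of replicate wells show activity change below -50%, luminescence cut by over half; inconclusive = some wells, but at most half, below -50%; inactive = no replicate well below -50%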;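 note: luciferase reports HSF-1 transcriptional activity via heat shock element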
DYRK1A inh: inhibitors of rat Dyrk1A kinase; 0.43% of 310,000 active; ADP-Glo luminescence, NFATc1 peptide; AID 504441; Q63470; inhibition, % at 12.5 µM; in the data active = inhibition above about 50%
Numbers stand for hits.

How did CCCCNC(=O)COC(=O)c1ccc(C)c(NC(=O)c2ccco2)c1 do in these assays?
aDG glyco up: inactive; NPR1 activator: inactive; HSF-1 act: inactive; NPR2 activator: inactive; HSF1 inh: inactive; DYRK1A inh: inactive

What do the screens show for `Cc1ccnc(N/C=C(/NC(=O)c2ccccc2)C(=O)N/N=C\c2ccc(F)cc2)n1`?
aDG glyco up: inactive; NPR1 activator: inactive; HSF-1 act: inactive; NPR2 activator: inactive; HSF1 inh: inactive; DYRK1A inh: inactive

How did CCN(CC)c1ccc(/C=N/NC(=O)C(O)(c2ccccc2)c2ccccc2)o1 do in these assays?
HSF-1 act: 281; HSF1 inh: inactive

Results for Cc1onc(C(=O)N2CCN(c3ccccc3F)CC2)c1-c1ccccc1Cl ?
aDG glyco up: inactive; NPR1 activator: inactive; HSF-1 act: inactive; NPR2 activator: inactive; HSF1 inh: inactive; DYRK1A inh: inactive

How did COc1ccc(-n2c(SCc3ccc([N+](=O)[O-])cc3)nnc2-c2ccc(C)cc2)cc1 do in these assays?
aDG glyco up: inactive; NPR1 activator: inactive; HSF-1 act: 57; NPR2 activator: inactive; HSF1 inh: inactive; DYRK1A inh: inactive

What do the screens show for `CCOc1ccc(NC(=O)c2cccnc2C(=O)O)cc1`?
aDG glyco up: inactive; NPR1 activator: inactive; HSF-1 act: inactive; NPR2 activator: inactive; HSF1 inh: -66; DYRK1A inh: inactive

How did O=C(Nc1ccc(Cl)cc1)Nc1ccccc1C(=O)O do in these assays?
aDG glyco up: inactive; NPR1 activator: inactive; HSF-1 act: 54; NPR2 activator: inactive; HSF1 inh: inactive; DYRK1A inh: inactive

How did CCOC(=O)c1c(CC(C)C)csc1NC(=O)COC(=O)c1cc(OC)c(OC)cc1[N+](=O)[O-] do in these assays?
aDG glyco up: inactive; NPR1 activator: inactive; HSF-1 act: inactive; NPR2 activator: inactive; HSF1 inh: inactive; DYRK1A inh: inactive

Results for CCCCOc1ccc(C(=O)NCC(=O)OC2CCOC2=O)cc1 (stereo unspecified) ?
aDG glyco up: inactive; NPR1 activator: 57; HSF-1 act: inactive; NPR2 activator: inactive; HSF1 inh: inactive; DYRK1A inh: inactive

How did Nc1nn(-c2ccccc2)c(N)c1N=Nc1ccccc1F do in these assays?
aDG glyco up: inactive; NPR1 activator: inactive; HSF-1 act: 59; NPR2 activator: inactive; HSF1 inh: inactive; DYRK1A inh: inactive

Results for CC(=O)Nc1nc2c(C)c(Cl)ccc2s1 ?
aDG glyco up: inactive; NPR1 activator: 49; HSF-1 act: inactive; NPR2 activator: inactive; HSF1 inh: inactive; DYRK1A inh: inactive

How did Cc1ccc2nsnc2c1NS(=O)(=O)c1c(C)ccc2nsnc12 do in these assays?
aDG glyco up: inactive; NPR1 activator: inactive; HSF-1 act: inactive; NPR2 activator: inactive; HSF1 inh: inactive; DYRK1A inh: inactive

Results for Cc1ccc(NC(=O)CN(C)C(=O)CSc2nnc(NC(C)C)s2)cc1 ?
aDG glyco up: inactive; NPR1 activator: inactive; NPR2 activator: inactive

What do the screens show for `CCCNC(=O)c1ccc(COc2ccc(CCC)cc2OC)o1`?
aDG glyco up: inactive; NPR1 activator: inactive; HSF-1 act: inactive; NPR2 activator: inactive; HSF1 inh: -56; DYRK1A inh: inactive

What do the screens show for `Cc1ccc(S(=O)(=O)N2[C@@H](c3cccc(C)c3)C(C(=O)O)=C[C@H]2CC2CCCC2)cc1`?
aDG glyco up: inactive; NPR1 activator: inactive; NPR2 activator: inactive

What do the screens show for `O=C(NC1CCCC1)N[C@@H]1CC[C@@H](CC(=O)N2CCOCC2)O[C@@H]1CO`?
aDG glyco up: inactive; NPR1 activator: inactive; NPR2 activator: inactive

How did COc1ccc(CNCC(=O)Nc2ccccc2-n2cccc2)cc1 do in these assays?
aDG glyco up: inactive; NPR1 activator: inactive; HSF-1 act: inactive; NPR2 activator: inactive; HSF1 inh: inactive; DYRK1A inh: inactive

Results for COCc1cc(CN2CCN(CCCc3ccccc3)C(CCO)C2)ccc1OC (stereo unspecified) ?
aDG glyco up: inactive; NPR1 activator: inactive; HSF-1 act: inactive; NPR2 activator: inactive; HSF1 inh: inactive; DYRK1A inh: inactive

Results for O=c1c2ccccc2nnn1COc1ccc(F)cc1Cl ?
aDG glyco up: inactive; NPR1 activator: inactive; HSF-1 act: 84; NPR2 activator: inactive; HSF1 inh: inactive; DYRK1A inh: inactive

How did CCN(CC)CCn1c(C)nc2ccccc21 do in these assays?
aDG glyco up: inactive; NPR1 activator: inactive; HSF-1 act: inactive; NPR2 activator: inactive; HSF1 inh: inactive; DYRK1A inh: inactive

Results for NS(=O)(=O)c1ccc(N/C=C\C(=O)c2ccc(F)cc2)cc1 ?
aDG glyco up: inactive; NPR1 activator: inactive; HSF-1 act: 74; NPR2 activator: inactive; HSF1 inh: inactive

Results for Cc1ccccc1-c1nnc(-c2ccccc2)o1 ?
aDG glyco up: inactive; NPR1 activator: inactive; HSF-1 act: inactive; NPR2 activator: inactive; HSF1 inh: inactive; DYRK1A inh: inactive

Results for CCN(CC)C(=O)CSc1nc2c(sc(=S)n2-c2ccccc2)c(=O)n1Cc1ccco1 ?
aDG glyco up: inactive; NPR1 activator: inactive; HSF-1 act: 67; NPR2 activator: inactive; HSF1 inh: inactive; DYRK1A inh: inactive

Results for Cc1ccc(CNc2cnccn2)cc1 ?
aDG glyco up: inactive; NPR1 activator: inactive; HSF-1 act: inactive; NPR2 activator: inactive; HSF1 inh: inactive; DYRK1A inh: inactive

How did C=CCOc1ccccc1CNCCCN1CCOCC1 do in these assays?
aDG glyco up: inactive; NPR1 activator: inactive; HSF-1 act: inactive; NPR2 activator: inactive; HSF1 inh: inactive; DYRK1A inh: inactive

How did Cc1nc2cc(NC(=O)CCS(=O)(=O)c3ccccc3)ccc2s1 do in these assays?
aDG glyco up: inactive; NPR1 activator: inactive; HSF-1 act: 52; NPR2 activator: inactive; HSF1 inh: inactive; DYRK1A inh: inactive

What do the screens show for `Cc1cc(C(=O)OCC(=O)Nc2cccc(S(N)(=O)=O)c2)c2ccccc2n1`?
aDG glyco up: inactive; NPR1 activator: inactive; HSF-1 act: inactive; NPR2 activator: inactive; HSF1 inh: inactive; DYRK1A inh: inactive

Results for O=C(CCCO)c1ccc2c(c1)OCCO2 ?
aDG glyco up: inactive; NPR1 activator: inactive; HSF-1 act: inactive; NPR2 activator: inactive; HSF1 inh: -60; DYRK1A inh: inactive

How did CC(=O)Nc1cccc(-c2csc(Nc3ccc(C)cn3)n2)c1 do in these assays?
aDG glyco up: inactive; NPR1 activator: inactive; HSF-1 act: 67; NPR2 activator: inactive; HSF1 inh: inactive; DYRK1A inh: inactive

What do the screens show for `COc1ccc(CN2C(=O)CS/C2=N/N=C/c2ccccc2)cc1`?
aDG glyco up: inactive; NPR1 activator: inactive; HSF-1 act: inactive; NPR2 activator: inactive; HSF1 inh: inactive

How did Cc1ccc(C(C(=O)NCc2ccccc2)N(C(=O)c2csnn2)C2CC2)cc1 (stereo unspecified) do in these assays?
aDG glyco up: inactive; NPR1 activator: inactive; HSF-1 act: inactive; NPR2 activator: inactive; HSF1 inh: inactive; DYRK1A inh: inactive
